Data: PubChem BioAssay AID1942 (Johns Hopkins Ion Channel Center, 2009)
The campaign covered roughly 2,400 compounds. About 580 (24%) were called active. The list is a sample of the results. A number with no mark means an inactive call.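 Rule for the calls: active = activity change at or above the mean plus 3 SD of buffer wells without dofetilide, per plate; inactive = the rest.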

Target: Potassium voltage-gated channel subfamily KQT member 2 (Rattus norvegicus) (UniProt O88943)
Assay: KCNQ2 potentiation in CHO cells – cell-based, FluxOR thallium flux, counter-screen for hERG block protector project, confirmation (AID 1942);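 note: normalized value minus buffer-control mean plus three SD of buffer wells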
Conditions: FluxOR thallium flux fluorescence, at 10 µM, active compounds read high

Sequence of Potassium voltage-gated channel subfamily KQT member 2 (Rattus norvegicus) (O88943 whole entry, looked up): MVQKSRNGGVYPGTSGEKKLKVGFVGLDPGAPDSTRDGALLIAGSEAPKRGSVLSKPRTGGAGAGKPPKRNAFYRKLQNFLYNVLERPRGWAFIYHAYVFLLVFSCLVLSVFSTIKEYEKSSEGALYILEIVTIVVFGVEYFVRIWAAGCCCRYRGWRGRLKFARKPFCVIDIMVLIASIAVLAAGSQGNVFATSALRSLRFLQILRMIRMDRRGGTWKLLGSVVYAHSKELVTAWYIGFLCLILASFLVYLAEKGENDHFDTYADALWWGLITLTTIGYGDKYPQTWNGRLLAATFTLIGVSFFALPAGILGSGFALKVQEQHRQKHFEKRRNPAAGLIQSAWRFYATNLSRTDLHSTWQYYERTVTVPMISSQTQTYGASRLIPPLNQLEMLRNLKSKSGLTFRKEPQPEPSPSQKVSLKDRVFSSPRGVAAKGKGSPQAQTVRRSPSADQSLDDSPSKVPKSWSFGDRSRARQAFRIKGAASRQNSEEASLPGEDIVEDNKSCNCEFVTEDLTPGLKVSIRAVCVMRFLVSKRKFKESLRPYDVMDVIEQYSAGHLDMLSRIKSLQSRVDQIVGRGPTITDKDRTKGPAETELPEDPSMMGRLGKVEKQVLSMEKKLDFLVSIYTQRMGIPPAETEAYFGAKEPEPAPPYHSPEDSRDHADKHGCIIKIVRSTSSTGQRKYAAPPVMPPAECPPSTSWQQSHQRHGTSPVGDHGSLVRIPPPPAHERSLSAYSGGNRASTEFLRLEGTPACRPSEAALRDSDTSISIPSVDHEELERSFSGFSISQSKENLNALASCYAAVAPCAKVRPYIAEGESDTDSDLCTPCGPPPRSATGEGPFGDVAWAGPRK

Compound | activity change, less the hit threshold
CSc1ccccc1NC(=S)NCc1ccc(Cl)cc1 | -17.2%
COc1ccc(C(=O)NN/C(C)=C/C(=O)c2ccccc2)cc1 | -25.7%
O=C(CSc1cn(CC(=O)N2CCCC2)c2ccccc12)NCC1CCCO1 (centres undefined) | -27.5%
Cc1cccc(NC(=S)NC(=O)c2ccco2)c1C | 54.7% (active)
CC12CCC(C/C1=N\N=C1\NC(=O)/C(=C\c3ccc(Cl)cc3)S1)C2(C)C (centres undefined) | 4.4% (active)
Cc1ccc(OCc2ccoc2C(=O)O)cc1C | 23.9% (active)
O=C(CCCc1c[nH]c2ccccc12)Nc1ccc(S(=O)(=O)Nc2ncccn2)cc1 | -22%
O=C1NCCN1Cc1ccccc1F | -11.9%
CCOc1cc(C(=O)NC)cc(OCC)c1OCC | -15.9%
Cc1ccc(N2C(=O)c3ccccc3C2(O)c2ncc[nH]2)cc1 (centres undefined) | -19.5%
CC(C)N1CC(C(=O)Nc2ccc(Cl)c(Cl)c2)CC1=O (centres undefined) | -15.3%
CCOC(=O)C1=C(c2ccccc2)NC(=O)NC1c1ccc(OC)c(OC)c1 (centres undefined) | -25.1%
CC(Oc1ccc(Cl)cc1)/C(N)=N/O (centres undefined) | -19.6%
Cc1ccc(S(=O)(=O)Nc2c(C)[nH]c(=O)[nH]c2=O)cc1C | -17.9%
CCCOc1ccc(CN(CCC#N)C(=S)NC(=O)c2ccccc2)cc1 | 7.3% (active)
CCC1=NN(C(=O)c2ccc(Cl)cc2)C(O)(c2ccccc2)C1 (centres undefined) | -23.9%
O=c1cc(-c2c(F)c(F)c(F)c(F)c2F)oc2ccccc12 | 12.2% (active)

Compound | activity change, less the hit threshold
Cn1c(=O)c2sccc2n(Cc2cccc(Br)c2)c1=O | -20.7%
COc1ccc(C(=O)O/N=C(\N)c2ccccn2)cc1[N+](=O)[O-] | -10.2%
Cc1occc1C(=O)Nc1cccc([N+](=O)[O-])c1 | -10.3%
COc1ccc(OCC(=O)NNC(=O)C(=O)Nc2ccc(C)cc2)cc1 | -23.7%
CCCCc1c(C)[nH]c(C(=O)OCC)c1C | -19.3%
O=C(Nc1cccnc1)c1ccc(COc2ccccc2Br)o1 | -13.5%
CCCCOC(=S)NC(=O)c1sc2ccccc2c1Cl | 71.2% (active)
O=C(NNc1c(F)c(F)cc(F)c1F)c1cc2ccccc2oc1=O | -13%
O=C(Nn1c(O)c(C=C2N=c3ccccc3=N2)sc1=S)c1cccc(Cl)c1 | -23.1%
Cc1[nH]c(=S)sc1Cc1ccc(Cl)c(Cl)c1 | -16%
CC/C(=N\NC(=S)Nc1cccc(C)c1)c1ccccc1 | -13%
C=CCn1c(=S)[nH]c2scc(-c3cccs3)c2c1=O | 93.7% (active)
O=C(O)c1ccccc1P(=O)(c1ccccc1)c1ccccc1 | -16.8%
CCCN1C(=O)/C(=C/c2ccc3c(c2)OCO3)NC1=S | -10.1%
Cc1ccc(OC(=O)c2sc3ncn(C)c(=O)c3c2C)cc1 | -29.2%
O=C1NCC(=O)N2C(c3ccccc3)c3[nH]c4ccccc4c3C[C@@H]12 (some centres undefined) | -11.9%
Cc1ccc(CNS(=O)(=O)c2ccc(C(F)(F)F)cc2)n1C | -26.5%
